# Screening results as filed in PubChem BioAssay.
# Most compounds without a hit are left out; they make up all but 12% or so of the library.
# JMJD2A Tudor inh: inhibitors of human JMJD2A Tudor domain | O75164 | AlphaScreen JMJD2A-Tudor / H3K4me3 peptide binding | Potency, µM (titrated, usually from 114 µM), for the others: at the highest dose activity change, negative = inhibition, actives largely listed as inhibitors | 390,000 tested, 4.4% active | AID 504339; further: potency means the concentration at half of the fitted maximal effect; on the % scale 0 is the no-effect control and ±100 the full control effect; nearly all actives have a fitted effect of over 50% in size
# G9a inh: inhibitors of human histone lysine methyltransferase G9a. AID 504332. Q96KQ7. 350,000 tested, 8.8% active. G9a H3K9 monomethylation, AlphaScreen, 2 h. Potency, µM (series often up to 102 µM), without a hit: top-dose activity, negative = inhibition, usual class: inhibitors; further: potency means the concentration at half of the fitted maximal effect; on the % scale 0 is the no-effect control and ±100 the full control effect; nearly all actives have a fitted effect of over 75% in size
#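 Chemiluminescent proximity detection of H3K9 monomethylation, read after 10 min bead incubation in the dark. Reaction: 20 nM G9a, 500 nM biotin-H3K9 peptide, 20 uM SAM cofactor, 2 h, room temperature, following 15 min enzyme-compound preincubation.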
# L3MBTL1 block: inhibitors of human L3MBTL1; AID 485360; Potency, µM (titrated, usually from 57.1 µM), for the others: at the top dose activity, negative = inhibition, hits mostly inhibitors; 230,000 tested, 0.66% active; AlphaScreen L3MBTL1–H3K9me1 peptide binding; Q9Y468; further: potency means the concentration at half of the fitted maximal effect; on the % scale 0 is the no-effect control and ±100 the full control effect; nearly all actives have a fitted effect of over 60% in size
# Target sequence (Q9Y468 whole entry, looked up): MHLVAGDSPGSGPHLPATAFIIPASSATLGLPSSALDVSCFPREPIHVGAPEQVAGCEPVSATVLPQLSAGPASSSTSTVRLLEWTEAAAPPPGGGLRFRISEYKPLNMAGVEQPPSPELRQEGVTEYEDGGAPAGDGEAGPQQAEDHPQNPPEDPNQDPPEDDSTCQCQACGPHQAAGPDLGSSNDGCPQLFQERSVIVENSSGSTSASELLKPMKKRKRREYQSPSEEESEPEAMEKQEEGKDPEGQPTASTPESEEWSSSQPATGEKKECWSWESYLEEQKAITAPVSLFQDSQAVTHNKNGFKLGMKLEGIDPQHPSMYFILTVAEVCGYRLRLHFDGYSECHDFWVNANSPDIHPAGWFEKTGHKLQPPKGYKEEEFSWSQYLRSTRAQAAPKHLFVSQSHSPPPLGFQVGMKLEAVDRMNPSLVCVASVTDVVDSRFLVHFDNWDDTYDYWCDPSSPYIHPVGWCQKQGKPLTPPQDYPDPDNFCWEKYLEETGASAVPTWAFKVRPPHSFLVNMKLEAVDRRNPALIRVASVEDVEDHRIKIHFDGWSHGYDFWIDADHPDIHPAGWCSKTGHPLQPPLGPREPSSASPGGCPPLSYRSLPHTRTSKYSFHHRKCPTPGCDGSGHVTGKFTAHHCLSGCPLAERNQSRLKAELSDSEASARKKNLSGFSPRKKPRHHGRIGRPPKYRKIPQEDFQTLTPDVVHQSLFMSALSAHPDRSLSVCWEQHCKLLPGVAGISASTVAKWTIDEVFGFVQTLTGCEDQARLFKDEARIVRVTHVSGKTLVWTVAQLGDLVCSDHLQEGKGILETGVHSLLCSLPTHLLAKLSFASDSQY
#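 AlphaScreen proximity signal between nickel-chelate acceptor and streptavidin donor beads (final 10 ug/mL) reports binding of 50 nM L3MBTL1 to 75 nM biotin-H3 K9me1 peptide; complex incubated with compounds 30 min at room temperature; cefsulodin titration as control.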
# BAZ2B block: blocks human BAZ2B. Potency, µM (top dose mostly 114 µM), for the others: at the top dose activity change, negative = inhibition, most hits filed as inhibitors. AID 504333. 360,000 tested, 4.4% active. Q9UIF8. AlphaScreen BAZ2B-H3K14Ac peptide displacement; further: potency means the concentration at half of the fitted maximal effect; on the % scale 0 is the no-effect control and ±100 the full control effect; nearly all actives have a fitted effect of over 60% in size
#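 Inhibition is scored as reduced AlphaScreen emission. The BAZ2B/b-H3(5-23)K14Ac complex (50 nM each) in PBS pH 7.4, 0.01% Tween-20 meets compound (up to 110 uM) for 30 min at RT before bead addition.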
# HP1b binding inh: blocks HP1-beta chromodomain binding to methylated histone tails; P83916; AlphaScreen HP1-beta / biotin-H3K9me3 peptide binding; Potency, µM (doses to about 114 µM), for inactives: top-dose activity change, negative = inhibition, usual class: inhibitors; 390,000 tested, 0.56% active; further: potency means the concentration at half of the fitted maximal effect; nearly all actives have a fitted effect of over 70% in size
#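 AlphaScreen: HP1-beta (50 nM) preformed 30 min with biotin-H3(1-18)K9me3 peptide (50 nM) in PBS pH 7.4, 0.01% Tween-20. Compound added for 30 min at RT, then streptavidin donor/nickel chelate acceptor beads (10 ug/mL) for 30 min.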
# Sfp inh: blocks B. subtilis Sfp PPTase activity; Potency, µM, for inactives: largest response in the series, negative = inhibition, most hits filed as inhibitors; 310,000 tested, 3.5% active; AID 1490; Biochemical Sfp PPTase activity, qHTS; Q9F4F7;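 further: the enzyme is Sfp with the accession as filed and its product quenches rhodamine fluorescence; potency means the concentration at half of the fitted maximal effect; 0% = enzyme reaction without inhibitor and -100% = no enzyme wells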
#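 After 15 min at room temperature with compound, 15 nM Sfp received 5 uM rhodamine-CoA plus 12.5 uM BHQ-2-ybbR (50 mM Hepes pH 7.6, 10 mM MgCl2). Rate came from the fluorescence difference over 30 min, ex 525/em 598 nm.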
# Sfp inh conf: confirmation of Bacillus subtilis Sfp PPTase inhibitors | shares compounds with Sfp inh | Sfp PPTase enzymatic assay, qHTS titration | Potency, µM (highest dose often 114 µM), without a hit: top-dose activity change, negative = inhibition, most hits filed as inhibitors | 380 tested, 79% active | AID 2701;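 further: potency means the concentration at half of the fitted maximal effect; plate controls were uninhibited Sfp reaction for no effect and no enzyme control for full effect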
# Sfp gel assay: Inhibits Bacillus subtilis Sfp phosphopantetheinyl transferase | shares compounds with Sfp inh | purified Sfp, gel-based phosphopantetheinylation read-out | Potency, µM, actives largely listed as inhibitors | 210 tested, 20% active | AID 2707;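 active means potency below 100 µM; inconclusive means dose-dependent response but potency above 100 µM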;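 further: band intensities scaled against SCH202676 control wells before curve fitting; potency is an IC50 for inhibitors of Sfp transfer activity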
# The depositor's hits bear a star; i = inactive; ? = inconclusive; . = no result given; [ ] = another dose, or the depositor's remark. Unless noted, the call rests on the fitted dose curve; in most records, active means well fitted curve in the direction sought with a large enough effect; inconclusive means small, poorly fitted or top-dose-only effect, or another doubt; inactive means no such curve, though single readings can be large; an effect the other way counts as inactive or inconclusive.
SMILES,JMJD2A Tudor inh,G9a inh,L3MBTL1 block,BAZ2B block,HP1b binding inh,Sfp inh,Sfp inh conf,Sfp gel assay
COc1cccc(Cn2c(=O)c(C)nc3cnc(OC)nc32)c1,.,10%[0.501 µM],.,.,.,22%,.,.
CC(C)(C)Cc1nnc(NC(=O)CSc2ccccc2)s1,56µM*,4.5µM*,-12%,?,?,14µM*,7.4µM*,.
COc1cccc(CNS(=O)(=O)c2ccc3[nH]c4c(c3c2)CCCCC4)c1,?,?,.,-30%[57.1 µM],?,.,.,.
COc1cc(NCc2ccc3nc(N)nc(N)c3c2C)cc(OC)c1OC,.,10µM*,.,.,.,32µM*,37µM*,.
COCCNC(=O)c1c(N)sc2c1CCCC2,.,?,.,?,.,14µM*,37µM*,.
Cc1cc(C(=O)OCC(=O)Nc2cc(S(=O)(=O)N(C)C)ccc2C)c2ccccc2n1,-15%,8%,0%,-22%,4%,7%,.,.
CNC(=O)c1c(N)sc2c1CCCCC2,.,10µM*,-3%,-10%,.,20µM*,21µM*,.
COc1ccc(NC(=O)N2CCc3c(sc4c3CCCC4)C2c2ccc(F)cc2)cc1 (stereo not given),-30%,?,.,?,-4%,.,.,.
CC1CCCCN1C(=O)CN1C(=O)CSc2ccc(S(=O)(=O)N3CCOCC3)cc21 (stereo not given),-33%,20%[59 µM],.,-2%,-21%,7%,.,.
CC(=O)c1cccc(NC(=O)Cn2c(C)c3cnn(-c4ccccc4)c(=O)c3c2C)c1,-26%,-34%[59 µM],.,-16%,6%,.,.,.
CCCCCCC1(C)NC(=O)N(C(C)C(=O)Nc2ccc(N3CCOCC3)cc2)C1=O (stereo not given),-26%,17%[12.7 µM],2%,7%,22%,.,.,.
COc1ccc(-c2csc(Nc3ccc(C)cn3)n2)cc1,-29%,20µM*,1%,?,-13%,6.3µM*,59µM*,i
CC(C)C(c1nnnn1Cc1ccc(F)cc1)N1CCN(c2ccc(O)cc2)CC1 (stereo not given),40µM*,13µM*,-29%,-33%,71µM*,16µM*,47µM*,.
NCCc1c(-c2ccccc2)n(-c2ccccc2)c2ccccc12,32µM*,45µM*,?,22µM*,?,16µM*,42µM*,i
CCOc1ccccc1NC(=O)c1cc(S(=O)(=O)N2CCOCC2)cn1C,-2%,-8%[59 µM],.,-13%,21%,.,.,.
N#C/C(=C/c1ccc(N2CCOCC2)o1)c1ccc(Br)cc1,56µM*,7.9µM*,-6%,45µM*,?,2.8µM*,12µM*,6.2µM*
Cc1cc(/C=N/NC(=O)C(=O)N2CCCC2)c(C)n1-c1cccc(Br)c1,?,?,-6%,-10%,-3%,-19%,.,.
CCOC(=O)c1nc(NCc2ccccc2)sc1C,79µM*,3.5µM*,.,?,?,8.9µM*,8.3µM*,.
Cn1c(=O)c2c(SCC(=O)Nc3ccc(F)cc3F)nc(C3CCCC3)nc2n(C)c1=O,-13%,13%[59 µM],.,-10%,17%[57 µM],.,.,.
COc1ccc(C(=O)N2CCC3(CCCN(Cc4ccc(C#N)cc4)C3)CC2)cc1,.,-1%[12.7 µM],.,.,.,17%,.,.
O=C(Nc1ccccc1)Oc1ccc[nH]c1=O,-17%,?,.,?,-3%,6.3µM*,21µM*,i
Cc1cc(SCC(=O)NN)c2cc(Br)ccc2n1,-32%,.,.,?,25%,22µM*,?,.
Cc1ccc(-c2cc(C(=O)N3CCN(c4ncccn4)CC3)c3cc(Br)ccc3n2)o1,35µM*,?,-15%,?,?,7.9µM*,4.7µM*,.
Cc1cc(C)cc(OCCSc2nc3ccc(NC(=O)c4ccc5c(c4)OCO5)cc3s2)c1,-17%,8%[59 µM],.,-2%,31%,.,.,.
COc1ccccc1NC(=O)c1c(NC(=O)CCC(=O)O)sc2c1CCCCC2,-18%,-48%,-17%,-16%,21%,10µM*,21µM*,.
SMILES,JMJD2A Tudor inh,G9a inh,L3MBTL1 block,BAZ2B block,HP1b binding inh,Sfp inh,Sfp inh conf,Sfp gel assay
c1ccc(CSc2nc3ncncc3[nH]2)cc1,-13%[11.4 µM],-48%,5%,-4%,52%,16%,.,.
CN1CCN(C(=S)Nc2ccc(Cl)cc2)CC1,9%,-42%,3%[11.4 µM],-11%,36%,12%,.,.
CCN(CC)c1nn2c(=O)c(C(=O)NCc3cccc(C)c3)cnc2s1,-11%,7%[59 µM],.,-14%,?,.,.,.
CC(=O)OCC(=O)[C@@]12OC(C)(C)OC1CC1C3CC(F)C4=CC(=O)C=C[C@@]4(C)[C@@]3(F)C(O)C[C@]12C (stereo not given in full),.,-41%[2.33 µM],.,.,.,11%,.,.
CC(C)C(C)NC(=O)CSc1nc2scc(-c3ccco3)c2c(=O)n1-c1ccccc1 (stereo not given),-25%,10%[12.7 µM],.,-7%,21%,4.5µM*,30µM*,?
Cc1ccc(-n2c(CCC(=O)O)ccc2-c2cccs2)cc1,?,?,.,50µM*,-7%,14µM*,24µM*,.
Cc1ccc2c(c1)C(N1CCCC1=O)CC(c1ccco1)N2 (stereo not given),21%[11.4 µM],10µM*,-1%,-38%,-10%,40µM*,26µM*,i
CNC(=O)C1CCC(Cn2c(=O)c3sccc3n(CC(=O)N3CCC(C)CC3)c2=O)CC1 (stereo not given),-18%,5%[59 µM],.,-1%,10%,.,.,.
CCOC(=O)c1c(N)sc2c1CCN(Cc1ccccc1)C2,.,10µM*,.,.,.,10µM*,21µM*,.
Cc1ccc(C)c(NC(=S)N2CCN(c3ccccn3)CC2)c1,-18%,.,-5%,-8%,23%,-1%,.,.
CC(=O)NCC(=O)OCC(=O)c1ccccc1,-11%,-5%[59 µM],.,2%,21%,15%,.,.
C/C=C/c1ccc(OCCCCn2cncn2)c(OC)c1,7.1µM*,?,.,32µM*,-59%,1.1µM*,-1%,i
Cc1ccc(C)c(CN2C(=O)c3ccccc3S(=O)c3ccc(C(=O)NCc4ccco4)cc32)c1 (stereo not given),-28%,-36%[59 µM],.,-23%,-2%,.,.,.
CCc1ccc(-c2cc(C(=O)N/N=C/c3ccccn3)[nH]n2)cc1,-28%,99%[59 µM],.,-15%,-2%,-11%,.,.
NC(=O)Cn1c(=O)n(Cc2ccco2)c(=O)c2c3c(sc21)CCCCC3,56µM*,20µM*,?,?,-45%,10µM*,19µM*,.
CCS(=O)(=O)N1CCN(C(=O)c2cc(OC)cc(OC)c2)CC1,5%,1%[12.7 µM],.,-5%,20%,4%,.,.
